Data published in PubChem BioAssay AID1159580 (chemical genetic matrix, 2015).
The whole screen tested about 5,500 compounds, of which about 2,000 (36%) were called active. Roughly 18% stayed inconclusive and do not appear here. Cut-off read from the data, not from the text of the source: active = normalized growth mostly below about 0.91 (no sharp cut-off); inconclusive = no clear call, values can overlap the other calls; inactive = mostly above about 0.92. This is one part of the list.

Test: chemical genetic growth profiling, strain panel (AID 1159580);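 note: tested at 20 µM; growth read once vehicle control cultures reached saturation at 30 °C; 1 = growth at the plate median or of vehicle wells; lower values mean less growth of the strain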
Settings: growth OD
[1] = S. cerevisiae deletion strains, locus YAL013W, strain DEP1, stronger effect = lower value
[2] = S. cerevisiae deletion strains, locus YBR229C, strain ROT2, stronger effect = lower value
[3] = S. cerevisiae deletion strains, locus YDL101C, strain DUN1, stronger effect = lower value
[4] = S. cerevisiae deletion strains, locus YDR150W, strain NUM1, stronger effect = lower value
[5] = S. cerevisiae deletion strains, locus YEL061C, strain CIN8, stronger effect = lower value
[6] = S. cerevisiae deletion strains, locus YGR078C, strain PAC10, stronger effect = lower value
[7] = S. cerevisiae deletion strains, locus YHR030C, strain SLT2, stronger effect = lower value
[8] = S. cerevisiae deletion strains, locus YHR087W, strain rtc3, stronger effect = lower value
[9] = S. cerevisiae deletion strains, locus YJR043C, strain POL32, stronger effect = lower value
[10] = S. cerevisiae deletion strains, locus YJR075W, strain HOC1, stronger effect = lower value
[11] = S. cerevisiae deletion strains, locus YLR039C, strain RIC1, stronger effect = lower value
[12] = S. cerevisiae deletion strains, locus YLR058C, strain SHM2 (second series), stronger effect = lower value
[13] = S. cerevisiae deletion strains, locus YLR085C, strain ARP6, stronger effect = lower value
[14] = S. cerevisiae deletion strains, locus YLR262C, strain YPT6, stronger effect = lower value
[15] = S. cerevisiae deletion strains, locus YML094W, strain GIM5, stronger effect = lower value
[16] = S. cerevisiae deletion strains, locus YMR219W, strain ESC1, stronger effect = lower value
[17] = S. cerevisiae deletion strains, locus YMR263W, strain SAP30, stronger effect = lower value
[18] = S. cerevisiae deletion strains, locus YNL153C, strain GIM3, stronger effect = lower value
[19] = S. cerevisiae deletion strains, locus YNL298W, strain CLA4 (second series), stronger effect = lower value
[20] = S. cerevisiae deletion strains, locus YNL322C, strain KRE1, stronger effect = lower value
[21] = S. cerevisiae deletion strains, locus YNR030W, strain Alg12, stronger effect = lower value
[22] = S. cerevisiae deletion strains, locus YPL055C, strain LGE1, stronger effect = lower value
[23] = S. cerevisiae deletion strains, locus YPL241C, strain CIN2, stronger effect = lower value
[24] = S. cerevisiae deletion strains, locus YPR135W, strain CTF4, stronger effect = lower value
[25] = S. cerevisiae deletion strains, locus YAR019C, strain CDC15, stronger effect = lower value
[26] = S. cerevisiae deletion strains, locus YBL105C, strain PKC1, stronger effect = lower value
[27] = S. cerevisiae deletion strains, locus YBR135W, strain CKS1, stronger effect = lower value
[28] = S. cerevisiae deletion strains, locus YBR136W, strain MEC1, stronger effect = lower value
[29] = S. cerevisiae deletion strains, locus YBR160W, strain CDC28, stronger effect = lower value
[30] = S. cerevisiae deletion strains, locus YDL017W, strain CDC7, stronger effect = lower value
[31] = S. cerevisiae deletion strains, locus YDL028C, strain MPS1, stronger effect = lower value
[32] = S. cerevisiae deletion strains, locus YDL214C, strain PRR2, stronger effect = lower value
[33] = S. cerevisiae deletion strains, locus YDR052C, strain DBF4, stronger effect = lower value
[34] = S. cerevisiae deletion strains, locus YDR054C, strain cdc34, stronger effect = lower value
[35] = S. cerevisiae deletion strains, locus YDR226W, strain ADK1, stronger effect = lower value
[36] = S. cerevisiae deletion strains, locus YDR477W, strain SNF1, stronger effect = lower value
[37] = S. cerevisiae deletion strains, locus YER123W, strain YCK3, stronger effect = lower value
[38] = S. cerevisiae deletion strains, locus YER133W, strain GLC7, stronger effect = lower value
[39] = S. cerevisiae deletion strains, locus YFL009W, strain cdc4, stronger effect = lower value
[40] = S. cerevisiae deletion strains, locus YFL029C, strain CAK1, stronger effect = lower value
[41] = S. cerevisiae deletion strains, locus YFR003C, strain YPI1, stronger effect = lower value
[42] = S. cerevisiae deletion strains, locus YFR019W, strain FAB1, stronger effect = lower value
[43] = S. cerevisiae deletion strains, locus YFR028C, strain CDC14, stronger effect = lower value
[44] = S. cerevisiae deletion strains, locus YGR040W, strain KSS1, stronger effect = lower value
[45] = S. cerevisiae deletion strains, locus YGR052W, strain FMP48, stronger effect = lower value
[46] = S. cerevisiae deletion strains, locus YGR092W, strain DBF2, stronger effect = lower value
[47] = S. cerevisiae deletion strains, locus YHR079C, strain IRE1, stronger effect = lower value
[48] = S. cerevisiae deletion strains, locus YHR082C, strain KSP1, stronger effect = lower value
[49] = S. cerevisiae deletion strains, locus YHR205W, strain SCH9, stronger effect = lower value
[50] = S. cerevisiae deletion strains, locus YIL147C, strain SLN1, stronger effect = lower value
[51] = S. cerevisiae deletion strains, locus YJL095W, strain BCK1, stronger effect = lower value
[52] = S. cerevisiae deletion strains, locus YJL128C, strain PBS2, stronger effect = lower value
[53] = S. cerevisiae deletion strains, locus YJL157C, strain FAR1, stronger effect = lower value
[54] = S. cerevisiae deletion strains, locus YJR066W, strain TOR1 (second series), stronger effect = lower value
[55] = S. cerevisiae deletion strains, locus YJR066W, strain TOR1, stronger effect = lower value
[56] = S. cerevisiae deletion strains, locus YKL048C, strain ELM1, stronger effect = lower value
[57] = S. cerevisiae deletion strains, locus YKL067W, strain YNK1, stronger effect = lower value
[58] = S. cerevisiae deletion strains, locus YKL101W, strain HSL1, stronger effect = lower value
[59] = S. cerevisiae deletion strains, locus YKL193C, strain SDS22, stronger effect = lower value
[60] = S. cerevisiae deletion strains, locus YKL203C, strain TOR2, stronger effect = lower value
[61] = S. cerevisiae deletion strains, locus YLR113W, strain HOG1, stronger effect = lower value
[62] = S. cerevisiae deletion strains, locus YLR133W, strain CKI1, stronger effect = lower value
[63] = S. cerevisiae deletion strains, locus YLR403W, strain SFP1, stronger effect = lower value
[64] = S. cerevisiae deletion strains, locus YML070W, strain DAK1, stronger effect = lower value
[65] = S. cerevisiae deletion strains, locus YMR001C, strain CDC5, stronger effect = lower value
[66] = S. cerevisiae deletion strains, locus YMR205C, strain PFK2 (second series), stronger effect = lower value
[67] = S. cerevisiae deletion strains, locus YMR277W, strain FCP1, stronger effect = lower value
[68] = S. cerevisiae deletion strains, locus YNL006W, strain LST8, stronger effect = lower value
[69] = S. cerevisiae deletion strains, locus YNL020C, strain ARK1, stronger effect = lower value
[70] = S. cerevisiae deletion strains, locus YNL161W, strain CBK1, stronger effect = lower value
[71] = S. cerevisiae deletion strains, locus YNL183C, strain NPR1, stronger effect = lower value
[72] = S. cerevisiae deletion strains, locus YNL207W, strain RIO2, stronger effect = lower value
[73] = S. cerevisiae deletion strains, locus YNL222W, strain SSU72, stronger effect = lower value
[74] = S. cerevisiae deletion strains, locus YNL307C, strain MCK1 (second series), stronger effect = lower value
[75] = S. cerevisiae deletion strains, locus YOL078W, strain AVO1, stronger effect = lower value
[76] = S. cerevisiae deletion strains, locus YOL136C, strain PFK27, stronger effect = lower value
[77] = S. cerevisiae deletion strains, locus YOR061W, strain CKA2, stronger effect = lower value
[78] = S. cerevisiae deletion strains, locus YOR119C, strain RIO1, stronger effect = lower value
[79] = S. cerevisiae deletion strains, locus YOR231W, strain MKK1, stronger effect = lower value
[80] = S. cerevisiae deletion strains, locus YOR329C, strain SCD5, stronger effect = lower value
[81] = S. cerevisiae deletion strains, locus YPL031C, strain PHO85, stronger effect = lower value
[82] = S. cerevisiae deletion strains, locus YPL153C, strain RAD53, stronger effect = lower value
[83] = S. cerevisiae deletion strains, locus YPL204W, strain HRR25, stronger effect = lower value
[84] = S. cerevisiae deletion strains, locus YPL209C, strain IPL1, stronger effect = lower value
[85] = S. cerevisiae deletion strains, locus YPL256C, strain CLN2, stronger effect = lower value
[86] = S. cerevisiae deletion strains, locus YPR025C, strain CCL1, stronger effect = lower value
[87] = S. cerevisiae deletion strains, strain NNK1, stronger effect = lower value
[88] = S. cerevisiae deletion strains, strain TSCII, stronger effect = lower value

Measured: normalized growth

C/C(=C\C(=O)Nc1ccc(F)cc1)Nc1ccc(F)cc1
inactive: [1] 1 | [2] 1.01 | S. cerevisiae deletion strains, locus YCL061C, strain MRC1, stronger effect = lower value 1.04 | [3] 1.05 | [4] 1.04 | [5] 0.973 | [6] 1.03 | S. cerevisiae deletion strains, locus YGR229C, strain SMI1, stronger effect = lower value 0.979 | [7] 1.02 | [8] 0.971 | [9] 1.02 | [10] 1 | S. cerevisiae deletion strains, locus YKL190W, strain CNB1, stronger effect = lower value 1.01 | [11] 1.05 | [12] 0.998 | [13] 0.975 | [14] 0.989 | [15] 0.982 | [16] 1 | [17] 1.01 | [18] 1.04 | [19] 1 | [20] 1 | [21] 1 | S. cerevisiae deletion strains, locus YOL006C, strain TOP1, stronger effect = lower value 1.04 | [22] 0.976 | [23] 0.999 | [24] 1.05 | S. cerevisiae strains, strain wild type, stronger effect = lower value 1

N#C/C(=N/Nc1ccccc1)C(=O)c1ccccc1OC(F)(F)F
inactive: [25] 0.922 | [26] 0.912 | [27] 0.91 | [28] 0.917 | [29] 0.916 | [30] 0.918 | [31] 0.918 | [3] 0.93 | S. cerevisiae deletion strains, locus YDL108W, strain KIN28, stronger effect = lower value 0.912 | S. cerevisiae deletion strains, locus YDL132W, strain cdc53, stronger effect = lower value 0.909 | [32] 0.877 | [33] 0.928 | [34] 0.922 | [35] 0.901 | [36] 0.88 | [37] 0.831 | [38] 0.898 | [39] 0.91 | [40] 0.919 | [41] 0.918 | [42] 0.903 | [43] 0.906 | [44] 0.853 | [45] 0.883 | [46] 0.797 | [47] 0.853 | [48] 0.9 | [49] 0.901 | [50] 0.912 | [51] 0.891 | [52] 0.89 | [53] 0.883 | S. cerevisiae deletion strains, locus YJR016C, strain ILV3, stronger effect = lower value 0.918 | [54] 0.879 | [55] 0.885 | [56] 0.883 | [57] 0.895 | [58] 0.876 | [59] 0.919 | [60] 0.913 | [62] 0.87 | [63] 0.837 | [64] 0.879 | [65] 0.92 | [66] 0.91 | [67] 0.912 | [68] 0.915 | [69] 0.866 | [70] 0.915 | [71] 0.92 | [72] 0.905 | [73] 0.913 | [74] 0.893 | [75] 0.913 | [76] 0.845 | [77] 0.885 | [78] 0.909 | [79] 0.857 | [80] 0.922 | [81] 0.842 | [82] 0.882 | [83] 0.802 | [84] 0.915 | [85] 0.881 | [86] 0.919 | S. cerevisiae deletion strains, locus YPR106W, strain ISR1, stronger effect = lower value 0.926 | S. cerevisiae deletion strains, locus YPR111W, strain DBF20, stronger effect = lower value 0.904 | [87] 0.914 | [88] 0.902
active: [7] 0.841 | [61] 0.816

CC(=O)/C(C#N)=N\Nc1ccc(F)cc1
active: [25] 0.429 | [26] 0.519 | [27] 0.782 | [28] 0.583 | [29] 0.723 | [30] 0.584 | [31] 0.728 | [3] 0.201 | [32] 0.118 | [34] 0.525 | [36] 0.127 | [37] 0.115 | [38] 0.17 | [39] 0.631 | [40] 0.468 | [41] 0.633 | [42] 0.115 | [43] 0.699 | [44] 0.137 | [45] 0.185 | [46] 0.102 | [7] 0.108 | [47] 0.138 | [48] 0.171 | [49] 0.102 | [50] 0.585 | [51] 0.12 | [52] 0.316 | [53] 0.102 | [54] 0.107 | [55] 0.137 | [56] 0.14 | [57] 0.117 | [58] 0.118 | [59] 0.455 | [60] 0.126 | [61] 0.178 | [62] 0.118 | [63] 0.0142 | [64] 0.123 | [65] 0.458 | [66] 0.132 | [67] 0.349 | [68] 0.57 | [69] 0.123 | [70] 0.409 | [71] 0.147 | [72] 0.632 | [73] 0.487 | [74] 0.126 | [75] 0.568 | [76] 0.114 | [77] 0.127 | [78] 0.131 | [79] 0.136 | [80] 0.488 | [81] 0.124 | [82] 0.132 | [83] 0.124 | [84] 0.587 | [85] 0.181 | [86] 0.631 | [87] 0.344 | [88] 0.512
inactive: [33] 0.957 | [35] 0.978

CCOC(=O)CNc1ccc(F)cc1
inactive: [1] 0.995 | [2] 0.989 | [3] 1.02 | S. cerevisiae deletion strains, locus YDL134C, strain PPH21, stronger effect = lower value 0.977 | [4] 1.02 | [5] 1.01 | [6] 0.991 | [7] 0.989 | [8] 1.01 | S. cerevisiae deletion strains, locus YJL187C, strain SWE1, stronger effect = lower value 1 | [9] 0.988 | [10] 0.99 | [11] 0.953 | [12] 0.983 | [13] 0.986 | [14] 0.975 | [15] 1.04 | [16] 0.997 | [17] 0.983 | S. cerevisiae deletion strains, locus YNL128W, strain TEP1, stronger effect = lower value 0.98 | [18] 1.01 | [19] 0.974 | [20] 0.999 | [21] 1.03 | [22] 1.02 | [23] 0.977 | [24] 0.965
